Source: the supplement of paper PMC9135407
“And” between values parts separate entries of the source, which are not always exact repeats. Equal values may be shown once. Where a name gives a salt, the structure may show the parent alone. Among all 5,800 compounds or so, about 620 (11%) showed activity. Only a selection was taken, and actives are over-represented in it overall. A number with no mark means an inactive call.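 Rule for the calls: active = score above a cut-off or among the top three wells of a plate; in these data no inactive exceeds 0.85.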

Tested on: primary human hepatic stellate cells (donor 1)
Assay: scaled lipid accumulation score (0 = DMSO-like, 1 = nortriptyline-like); higher = stronger HSC inactivation (lipid re-accumulation), active = hit call of the paper
Conditions: 48 h
[1] = library stock concentration: 3.33 mM
[2] = library stock concentration: 10 mM
[3] = library stock concentration: 1 mM

SMILES: CC1(C)S[C@@H]2[C@H](NC(=O)[C@H](N)c3ccc(O)cc3)C(=O)N2[C@H]1C(=O)O [Amoxicillin Sodium]
- scaled lipid accumulation score [1]: ≤ 0
- scaled lipid accumulation score [2]: ≤ 0

SMILES: O=C(CCC/C=C\C[C@@H]1C(/C=C/[C@@H](O)COc2cccc(C(F)(F)F)c2)[C@H](O)C[C@@H]1O)NC(CO)CO (some centres not stated) [Fluprostenol serinol amide]
- scaled lipid accumulation score [3]: ≤ 0

SMILES: c1ccc(C2CN3CCSC3=N2)cc1 (single isomer, unassigned; (-)) [(-)-Tetramisole hydrochloride]
- scaled lipid accumulation score [2]: ≤ -0.055

SMILES: CCCCC(C)(O)C/C=C/[C@H]1[C@H](O)CC(=O)[C@@H]1CCCCCCC(=O)OC (some centres not stated) [Misoprostol]
- scaled lipid accumulation score [3]: ≤ 0
- scaled lipid accumulation score (library stock concentration: 5.2 mM): ≤ 0

SMILES: CCCCC[C@H](O)/C=C/[C@@H]1[C@@H](CCCCCCC(=O)O)[C@H](O)C[C@@H]1O [11.beta.-Prostaglandin F1.beta.]
- scaled lipid accumulation score [3]: ≤ 0

SMILES: COc1cc2ncnc(Nc3ccc(F)c(Cl)c3)c2cc1OCCCN1CCOCC1 [Iressa]
- scaled lipid accumulation score [2]: 0.9 (active)

SMILES: CC(C)[C@H](O)C(=O)O [(S)-(+)-2-hydroxy-3-Methylbutyric Acid]
- scaled lipid accumulation score [3]: ≤ 0

SMILES: Cc1cc(C)c(/C=C2\C(=O)Nc3ccccc32)[nH]1 [Semaxanib (SU5416)]
- scaled lipid accumulation score [1]: ≤ 0
- scaled lipid accumulation score [2]: 0.145

SMILES: CN(C)c1ccc(/C=C2/C(=O)Nc3ccccc32)cc1
- scaled lipid accumulation score [2]: ≤ 0 and 0.041
- scaled lipid accumulation score (library stock concentration: 18.9 mM): 0.01

SMILES: Cc1cc(C)c(/C=C2\C(=O)Nc3ccccc32)[nH]1 [VEGF Receptor 2 Kinase Inhibitor III]
- scaled lipid accumulation score [1]: ≤ 0

SMILES: Cc1cc(C)c(/C=C2\C(=O)Nc3ccccc32)[nH]1
- scaled lipid accumulation score [3]: ≤ 0
- scaled lipid accumulation score [2]: ≤ 0 and 0.011

SMILES: CC(C)(C)OC(=O)Nc1ccc(-c2cc(C(=O)NCCCCCCC(=O)NO)no2)cc1
- scaled lipid accumulation score [3]: ≤ 0

SMILES: CC(=O)OCC(=O)[C@@]1(O)CC[C@H]2[C@@H]3C[C@H](C)C4=CC(=O)C=C[C@]4(C)[C@H]3[C@@H](O)C[C@@]21C
- scaled lipid accumulation score [2]: ≤ 0

SMILES: CN1CCN(CCc2ccc(Cl)c(Cl)c2)CC1 [BD 1063 dihydrochloride]
- scaled lipid accumulation score [2]: 0.684

SMILES: Br.Br.CN(CCc1ccc(Cl)c(Cl)c1)CCN1CCCC1 [BD 1008 dihydrobromide]
- scaled lipid accumulation score [2]: 0.882 (active)

SMILES: COc1ccc(CCN(C)CCc2ccc(OC)c(OC)c2)cc1OC [YS-035 hydrochloride]
- scaled lipid accumulation score [2]: 0.011 and 0.112

SMILES: C[C@H](NCc1ccc(OCc2cccc(F)c2)cc1)C(N)=O [Safinamide Mesylate]
- scaled lipid accumulation score [1]: ≤ 0
- scaled lipid accumulation score [2]: ≤ 0

SMILES: CC(C)OC(=O)CCC/C=C/C[C@H]1C(=O)C[C@@H](O)[C@@H]1/C=C/[C@@H](O)COc1cccc(C(F)(F)F)c1 [9-keto Fluprostenol isopropyl ester]
- scaled lipid accumulation score [3]: ≤ 0

SMILES: C=C1C[C@@H](O)[C@H](/C=C/[C@@H](O)C(C)(C)CCCC)[C@H]1C/C=C\CCCC(=O)O [9-deoxy-9-methylene-16,16-dimethyl Prostaglandin E2]
- scaled lipid accumulation score [3]: ≤ 0

SMILES: CCOC(=O)c1cnc2ccc(-c3cncc(NS(=O)(=O)c4ccccc4)c3)cn12 [listing 1 of 2 here]
- scaled lipid accumulation score [2]: 0.915 (active)

SMILES: CCOC(=O)c1cnc2ccc(-c3cncc(NS(=O)(=O)c4ccccc4)c3)cn12 [listing 2 of 2 here]
- scaled lipid accumulation score [1]: 0.492

SMILES: CCCCC[C@H](O)/C=C/[C@H]1C(=O)C[C@H](O)[C@@H]1C/C=C\CCCC(=O)NCCO [Prostaglandin D2 Ethanolamide]
- scaled lipid accumulation score [3]: ≤ 0

SMILES: CCC(C)C1OC2(CCC1C)CC1CC(CC=C(C)C(OC3CC(OC)C(OC4CC(OC)C(O)C(C)O4)C(C)O3)C(C)C=CC=C3COC4C(O)C(C)=CC(C(=O)O1)C34O)O2 (configuration not stated) [Ivermectin]
- scaled lipid accumulation score [1]: 0.007
- scaled lipid accumulation score [2]: 0.198

SMILES: CCC(=O)NC[C@H](Cc1ccc(OCCc2nc(-c3ccccc3)oc2C)cc1)N/C(C)=C\C(=O)c1ccc(C(F)(F)F)cc1
- scaled lipid accumulation score [2]: ≤ -0.001

SMILES: NC[C@H]1CC[C@H](C(=O)Oc2ccc(CCC(=O)O)cc2)CC1
- scaled lipid accumulation score [2]: ≤ 0

SMILES: COC(=O)N[C@@H](C)CNc1nccc(-c2cn(C(C)C)nc2-c2cc(Cl)cc(NS(C)(=O)=O)c2F)n1
- scaled lipid accumulation score [1]: ≤ -0.009
- scaled lipid accumulation score [2]: 0.655

SMILES: CNCCCC12CCC(c3ccccc31)c1ccccc12.Cl [Maprotiline hydrochloride] [listing 1 of 2 here]
- scaled lipid accumulation score [2]: 1.59 (active)

SMILES: CNCCCC12CCC(c3ccccc31)c1ccccc12.Cl [Maprotiline HCl]
- scaled lipid accumulation score [2]: 1.31 (active)

SMILES: CNCCC[C@]12CC[C@H](c3ccccc31)c1ccccc12.Cl [Maprotiline hydrochloride]
- scaled lipid accumulation score: 0.944 (active)

SMILES: CNCCCC12CCC(c3ccccc31)c1ccccc12.Cl [Maprotiline hydrochloride] [listing 2 of 2 here]
- scaled lipid accumulation score (library stock concentration: 6.4 mM): 1.05 (active)
- scaled lipid accumulation score [2]: 0.918 (active) and 1.23 (active)

SMILES: O=C(O)C1CCCNC1 (configuration not stated)
- scaled lipid accumulation score: ≤ 0
- scaled lipid accumulation score [2]: 0.207

SMILES: CCCCC[C@@](C)(O)/C=C/[C@@H]1[C@@H](C/C=C\CCCC(=O)O)[C@@H](O)C[C@H]1O [15(R)-15-methyl Prostaglandin F2.alpha.]
- scaled lipid accumulation score [3]: ≤ 0
